In the library only some 3.4% were active in any assay of this set; here they are far more common.
MITF inh: blocks human microphthalmia-associated transcription factor; AlphaScreen MITF homodimerization, bead proximity signal; O75030; AID 1259374; inhibition, % at 2.6 µM; 650,000 tested, 0.91% active; in the data active means inhibition above about 50%;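 further: 0% = vehicle wells with protein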
FBW7 act: human FBW7 E3 ligase activation, primary screen | normalized activity (activation), % at 26.1 µM | 650,000 tested, 0.13% active | AlphaScreen FBW7–phospho-cyclin E peptide binding, activator screen; in the data active means normalized activity above about 1.9%;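 further: purified mutant Fbw7 with reduced substrate affinity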
GPR151 ag: human GPR151 activation | Q8TDV0 | PathHunter beta-arrestin GPR151 cells, luminescence | activation, % at 11.2 µM | 650,000 tested, 1% active | AID 1508602; in the data active means activation above about 4.9%;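 further: 0% = median of compound wells and 100% = cells with positive control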
Target sequence (Q8TDV0 whole entry, looked up): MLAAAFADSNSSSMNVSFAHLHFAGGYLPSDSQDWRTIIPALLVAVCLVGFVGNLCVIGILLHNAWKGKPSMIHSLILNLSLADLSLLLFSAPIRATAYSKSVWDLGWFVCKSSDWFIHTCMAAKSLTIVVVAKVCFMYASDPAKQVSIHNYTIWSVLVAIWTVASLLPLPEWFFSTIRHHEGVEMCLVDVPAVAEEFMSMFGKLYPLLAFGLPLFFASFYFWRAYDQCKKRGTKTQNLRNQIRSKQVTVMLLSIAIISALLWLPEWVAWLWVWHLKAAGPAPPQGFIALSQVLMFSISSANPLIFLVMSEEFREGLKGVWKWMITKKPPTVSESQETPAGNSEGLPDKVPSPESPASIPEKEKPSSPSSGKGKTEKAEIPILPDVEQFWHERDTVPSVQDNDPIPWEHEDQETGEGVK
TEAD-YAP block: TEAD-YAP interaction inhibition; HEK-TIYL cells, TEAD-Gal4/YAP UAS-luciferase luminescence; inhibition, % at 9.12 µM; 640,000 tested, 1.4% active; in the data active means inhibition above about 32%;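 further: 0% = median of test compound wells and 100% = reference inhibitor wells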
GPR151 confirm: confirmation of human GPR151 activators; activation, % at 11.2 µM; 6,700 tested, under 10 active; shares compounds with GPR151 ag; GPR151 PathHunter beta-arrestin cells, luminescence, 90 min; % of EA-reagent control over plate median;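 active means mean percent activation across replicates above the confirmation screen cutoff of 4.91%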
GPR119 ag: activates human GPR119 in a GPR151 counter-screen | 6,700 tested, 0.3% active | AID 1508611 | GPR119 PathHunter beta-arrestin cells, luminescence, 90 min; 0 = compound-well median, 100 = enzyme-acceptor control | activation, % at 11.2 µM | shares compounds with GPR151 ag;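 active means mean percent activation in the counterscreen above 29.09%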;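 further: counterscreen on off-target GPR119 to flag nonselective hits from the GPR151 activator screen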
The depositor's hits bear a star; . = not tested or not shown; ! = not active in a repeat.

SMILES | MITF inh | FBW7 act | GPR151 ag | TEAD-YAP block | GPR151 confirm | GPR119 ag
Cc1ccc(Nc2c(N)c(=O)oc3ccccc23)cc1 | 8 | 0 | 17* | -10 | 0 | -5
C=CCN(c1ccc(C(=O)OCC)cc1)S(C)(=O)=O | 1 | 0 | 4.9* | -6 | 0 | -3
CCOC(=O)C1CCN(S(=O)(=O)c2cc3[nH]c(=O)c(=O)[nH]c3cc2C)CC1 | -8 | 0 | 5.2* | -1 | 0 | -2
NC(=O)c1ccc(Nc2nccc(-c3ccccc3)n2)cc1 | -12 | 1 | -4 | 23 | . | .
CCOc1ccc(/C(O)=C2/C(=O)C(=O)N(CCN(CC)CC)C2c2ccc(Cl)cc2)cc1C (centres undefined) | 1 | 0 | -1 | 7 | . | .
O=C(COc1ccc(Br)cc1)Nc1ccc(Cl)cn1 | 8 | 0 | 11* | -40 | 0 | 14
CCOC(=O)CN(c1ccccc1Cl)S(=O)(=O)c1ccc(F)cc1 | -2 | 0 | 23* | 7 | 0 | 5
Cc1c(C)c2ccc(O)c(O)c2oc1=O | 1 | 0 | 1 | 4 | . | .
Cc1ccc(N2C(=O)CC(Sc3ncn[nH]3)C2=O)c(Cl)c1 (centres undefined) | 1 | 0 | 2 | 5 | . | .
CC1CCN(S(=O)(=O)c2ccc(C(=O)Nc3nc4c(s3)COc3ccccc3-4)cc2)CC1 | 4 | 0 | -1 | 7 | . | .
CC(=O)c1cccc(-c2nc(C(=O)NC3CCN(Cc4ccccc4)CC3)cs2)c1 | 15 | 0 | 9.9* | -12 | 0 | -6
Cc1cccc(C(=O)Oc2ccc(/C=N/N=C(N)N)cc2)c1 | -14 | 0 | 8.5* | 65* | -1 | -14
CO[C@H]1C=CO[C@@]2(C)Oc3c(C)c(O)c4c(O)c(c(C=NN5CCN(C)CC5)c(O)c4c3C2=O)NC(=O)C(C)=CC=C[C@H](C)[C@H](O)[C@@H](C)[C@@H](O)[C@@H](C)[C@H](OC(C)=O)[C@@H]1C | -4 | 0 | 6.0*! | . | 0 | -6
COc1ccccc1/C=C(/C#N)C(=O)Nc1ccc(O)cc1 | -9 | 0 | 1 | 10 | . | .
CCC(=O)NC(=S)Nc1ccc(NC(=O)c2ccc(OC)cc2)cc1 | -9 | 0 | 6.6* | 8 | 0 | 7
COc1ccccc1/C=C/C(=O)c1ccc(O)cc1 | -5 | 0 | -1 | -21 | . | .
O=C(O)C1CCC(CN(Cc2cccc(Br)c2)C(=S)Nc2ccccc2F)CC1 (centres undefined) | 7 | 0 | 0 | 11 | . | .
NC(=O)NC(=O)COC(=O)COc1ccc2ccccc2c1 | 3 | 0 | 2 | -2 | . | .
OCCNCCCOc1ccccc1-c1ccccc1 | 11 | 0 | 0 | -2 | . | .
CCC(CC)NC(=O)c1cc([N+](=O)[O-])ccc1N1CCOCC1 | 3 | 0 | 1 | 9 | . | .
O=[N+]([O-])c1cc(S(=O)(=O)N2CCOCC2)ccc1N/N=C/c1ccc(O)cc1 | 5 | 0 | 1 | 7 | . | .
CCOc1cc(C2CC(=O)NC3=C2C(=O)C(C(=O)OC)C(C)C3)cc(Cl)c1O (centres undefined) | -6 | 0 | 8.3* | -12 | 0 | -4
O=C1C(c2ccccc2F)N(Cc2ccc3c(c2)OCO3)C(=O)CN1C1CCCCCC1 (centres undefined) | -6 | 0 | 3 | 1 | . | .
CCc1ccc(-c2nc(=S)[nH][nH]2)cc1 | -1 | 0 | 7.6* | -21 | 1 | 6
CCN1C(=O)[C@H]2[C@H]3[C@H](O)[C@H](O)C/C(=N\NC(=O)OCc4ccccc4)[C@@H]3CC[C@H]2C1=O | 9 | 0 | 5.0* | . | 0 | 8
CC1(C)CC(N(Cc2cccs2)C(=O)c2ccco2)CCO1 (centres undefined) | 15 | 0 | 9.3* | -4 | -2 | -16
Cc1cc(C=O)c(C)n1-c1ccc(Br)cc1F | 2 | 0 | -1 | 2 | . | .
CCOc1ccccc1-c1nnc(SCC(=O)NCc2ccccc2)o1 | 8 | 0 | 6.9* | 2 | 0 | 11
CCNC(=O)COC(=O)c1cc(-c2ccco2)nc2ccccc12 | 48 | 0 | 0 | 3 | . | .
